From PubChem BioAssay (NCATS) come the findings set out here.

Inconclusive results are not listed. Where a call stands in place of a potency, no number is given. Active and inactive are the calls of the source. Calls follow the shape of the dose curve; as a rule, active = well fitted activation curve with a large enough effect; inconclusive = small, poorly fitted or top-dose-only effect; inactive = flat fitted curve, though single readings scatter.

A short description of this assay: HEK293 18hr Apoptosis Induction qHTS against the NCATS CANVASS Library (AID 1347357). To be noted: HEK293 caspase-3/7 Caspase-Glo luminescence; series mostly up to 46.1 µM. The text has this: Natural products and their derivatives continue to be wellsprings of nascent therapeutic potential. However, many laboratories have limited resources for biological evaluation, leaving their previously isolated or synthesized compounds largely or completely untested. To address this issue, the Canvass library of natural products was assembled (https://tripod.nih.gov/canvass), in collaboration with academic and industry researchers, for quantitative high-throughput screening (qHTS) across a diverse set of cell-based and biochemical assays. The pure (>85% purity by liquid chromatography/mass spectrometry [LC/MS]) Canvass library of 346 natural products were submitted by 45 academic laboratories and companies around the world. We collected pure natural products to circumvent deconvolution and structure elucidation due to time and resource limitations. The library was formatted into 1536-well plates and evaluated in 50 qHTS (in an 11-pnt concentration series) bioassays with broad scope of disease-relevant mechanisms. The resulting data set from 50 different assays was then systematically analyzed to identify overall trends and specific natural products with interesting biological activities. Reported herein are the results of each individual qHTS and their corresponding assay protocol. The Caspase-Glo (R) (Promega) is a homogeneous, luminescent assay that measures caspase activity. The detection substrate contains tetrapeptide sequence DEVD in an "add-mix-measure" format. The reagent generates a luminescent signal produced by a thermostable luciferase. The luminescence is proportional to the amount of caspase activity in the assay reaction. National Center for Advancing Translational Sciences (NCATS), Rockville, MD National Institute of Health (NIH), Bethesda, Maryland
Cancer Cell Apoptosis Assay 1. In a 1536 well, white solid bottom tissue culture plates (Corning 7494), HEK293 cancer cells in DMEM + 10% FBS + 1% P/S media were dispensed in each well at a final concentration of 500 cells / well (5uL volume) using the Multidrop Combi (Thermo Fisher Scientific) dispenser. 2. Compounds were pin transferred (~23nL volume) via Wako Pin-tool (Wako Automation, Richmond VA) equipped with a 1536 pin head. The assay plates were treated with compounds in a concentration series with a final concentration range of 0.17nM to 103uM. 3. Doxorubicin was used as a control in a 16pnt titration (1mM; 1:2 dilution; 16-points; n = 2; column 3, rows 1 - 32) and was pin transferred via Wako Pin-tool equipped with a 1536 pin head. The final concentration range of doxorubicin is 0.1nM - 4uM. 4. The assay plates were incubated for 18 hours at 37 degrees C/5% CO2/95% Rh. 5. 3uL Caspase-Glo 3/7 (R) (Promega) detection reagent was then added to the assay plates (columns 2 - 48, rows 1 - 32) and incubated at room temperature, covered from light, for 15 min. 6. Luminescence signal was acquired via the ViewLux plate reader (PerkinElmer) using a clear filter, 20 second exposure and 2x binning settings.
(In general: In qHTS, concentration-response curves come from the screen itself.)
Consider `C[C@H]1C[C@@H]([C@@H]2CC[C@]34O[C@H](CC[C@@]35C[C@H](C)C(=O)O5)CN24)OC1=O`, for which the Potency result is “inactive”. The value for `O=Cc1ccc2n1C[C@@]1(C[C@H](O)[C@@H](CO)O1)OC2` was “inactive”; that for `C=C1C[C@@]23C=CC(=O)[C@@](C)(CCC(=O)Nc4c(O)ccc(C(=O)O)c4O)C2C[C@@H]1CC3` (stereo not given in full) was “inactive”; that for `C=C[C@]1(C)CC[C@@H]([C@H](C)C(=O)/C=C/C(C)C)O1` was “inactive”. For `C[C@@]12CCC[C@@](C)(C(=O)O)[C@H]1CC[C@]13C[C@H]4C[C@H](O[C@@]4(C)C1)[C@H]32` the value was “inactive”; for `Oc1ccc([C@H]2Oc3ccc(/C=C/c4cc(O)cc(O)c4)cc3C2c2cc(O)cc(O)c2)cc1` (stereo not given in full), “inactive”. In the case of `O=C(O)[C@@]12CO[C@@]3(O)C4CCN(CC[C@H]31)[C@H]4c1c2[nH]c2ccccc12`, the Potency entry was “inactive”.

Regarding `COc1ccc2cc(NC(=O)C3=NO[C@H]4[C@H](O)C=C[C@@H](Cl)[C@@]4(O)C3)c(=O)oc2c1OC`, the Potency result is “inactive”.

Regarding `C[C@@]12C[C@@H](C[C@H]3C(=O)O[C@@H](c4ccoc4)[C@H](OC(=O)c4ccccc4)[C@@H]31)OC2=O`, the Potency result was “inactive”. Turning to `O=C(OC1Cc2c(O)cc(O)cc2OC1c1cc(O)c(O)c(O)c1)c1cc(O)c(O)c(O)c1` (stereo not given), the Potency entry was “inactive”.

For `CC12C[C@]3(O)O[C@@H](O1)[C@]1(COC(=O)c4ccccc4)[C@@H]3CC21OC1OC(CO)C(O)C(O)C1O` (stereo not given in full), the Potency entry was “inactive”. For `C[C@@H]1O[C@@H](O[C@@H]2[C@@H](O)[C@H](O[C@@H]3[C@@H](O)[C@@H](O)C(O[C@H]4[C@H](OC(=O)[C@]56CCC(C)(C)C[C@H]5C5=CCC7[C@@]8(C)C[C@H](O)[C@H](O[C@@H]9C[C@H](CO)[C@@H](O)[C@H](O)[C@H]9O)[C@@](C)(CO)C8[C@H](O)C[C@@]7(C)[C@]5(C)CC6)OC[C@H](O)[C@@H]4O)O[C@H]3C)OC[C@H]2O)[C@H](O)[C@H](O)[C@H]1O` (stereo not given in full) the value was “inactive”; for `C[C@@H]1O[C@H](c2c(O)cc(O)c3c(=O)cc(-c4ccc(O)cc4)oc23)[C@H](O)[C@H](O)[C@H]1O`, “inactive”.

As for `CN1CC[C@]2(c3cccc4c3N[C@@H]3N(C)CC[C@]43[C@@]34CCN(C)[C@@H]3Nc3c([C@]56CCN(C)[C@H]5Nc5ccccc56)cccc34)c3ccccc3N[C@H]12`, the Potency entry was “inactive”. For `C/C=C/C=C/C1(O)C2C=C3C(=O)CC45C(=O)C(O)=C(C)C(=O)C4C1C1(C(=O)C(O)=C(C)C(=O)C351)C2C` (stereo not given) the value was “inactive”; for `Cc1cc(O)cc2oc(C[C@H](C)O)cc(=O)c12`, “inactive”; for `CC(=O)O[C@H]1CC[C@@]2(C)C(CC[C@]3(C)C2CC=C2C4CC(C)(C)CC[C@]4(C)CC[C@]23C)C1(C)C` (stereo not given in full), “inactive”.

As for `CC[C@@H]1C[C@@]2(CC)OC(=O)[C@@]3(CC)OC(=O)[C@@H]1[C@@H]23`, the Potency entry was “inactive”. For `CCCCCC[C@H](CCCCC[C@@H](O)C(N)=O)OC(=O)[C@@H]1CC=CN1C(=O)c1ccccc1O` the value was “inactive”; for `CO[C@@H]1C[C@@H](C[C@H]2CC[C@H](C)[C@H]([C@@H](C)C(=O)O)O2)O[C@]2(O[C@](C)([C@H]3CC[C@@](C)([C@@H]4O[C@@H]([C@H]5O[C@](C)(O)[C@H](C)C[C@@H]5C)C[C@@H]4C)O3)C[C@H]2C)[C@@H]1C`, “inactive”.

As for `C=C[C@@]1(C)CC[C@@H]([C@H](C)C(=O)/C=C/C(C)C)O1`, the Potency entry is “inactive”.

As for `O=Cc1ccc2n1C[C@@]1(C[C@H](O)[C@H](O)CO1)OC2`, the Potency entry was “inactive”. For the compound `C[C@@H](O)[C@H]1OC(=O)C=C2[C@]3(C)[C@H]4[C@H](OC(=O)[C@@]4(C)[C@@H](O)[C@H]4O[C@H]43)[C@H]3O[C@@]231`, the Potency entry was “inactive”. For `C[C@@H]1O[C@@H](Oc2c(-c3ccc(O)cc3)oc3cc(O)cc(O)c3c2=O)[C@H](O)[C@H](O)[C@H]1O` the value was “inactive”; for `C[C@]12CC[C@]3(C1)[C@H](CC2=O)CC(OC(=O)c1ccccc1)[C@H]1[C@@](CO)(C(=O)O)CCC[C@@]13C` (stereo not given in full), “inactive”; for `CC(=O)[C@@H]1[C@@H](O)C[C@H]2[C@]3(C)CC[C@H]4C(C)(C)CCC[C@]4(CO)[C@H]3C[C@H]3OC(=O)[C@@H]1[C@@]32C`, “inactive”. As to `O=C(O)CC1OCc2c(O)cccc21` (stereo not given), the Potency entry is “inactive”. The value for `C=C1[C@H]2CC[C@@]3(C=CC(=O)[C@@](C)(CCC(=O)Nc4c(O)ccc(C(=O)O)c4O)C3C2)[C@H]1O` (stereo not given in full) was “inactive”. The value for `O=c1cc(-c2ccc(O)c(O[C@@H]3O[C@H](CO)[C@@H](O)[C@H](O)[C@H]3O)c2)oc2cc(O[C@@H]3O[C@H](CO)[C@@H](O)[C@H](O)[C@H]3O)cc(O)c12` was “inactive”; that for `CCCCCCC[C@@H](C/C=C/CCC(=O)NCCc1c[nH]c2ccccc12)OC` was “inactive”. Turning to `C=C(NC(=O)c1csc(-c2nc3c(cc2O)-c2nc(cs2)C(=O)NC(C(C)O)C(=O)N/C(=C(\C)O)c2nc(cs2)C(=O)NC2c4nc(cs4)C(=O)NC(COC(=O)c4c5c6c(cccc6n4O)COC(=O)[C@@H](OC4C[C@](C)(O)[C@H](N(C)C)[C@H](C)O4)C2OC5)c2nc-3cs2)n1)C(N)=O` (stereo not given in full), the Potency entry was “inactive”. For `CCCCCCCCCCCCCCCC(=O)OC/C=C(\C)CCCC(C)CC(C)C(C)C` (stereo not given) the value was “inactive”. The value for `O=C(O)[C@@]12COC3(O)C1CCN1CC[C@H]3[C@@H]1c1c2[nH]c2ccccc12` was “inactive”; that for `O=C(O)CC1OC(=O)c2c(O)cccc21` (stereo not given) was “inactive”. The value for `C/C=C1/CC[C@@H]2c3[nH]c4ccccc4c3CCN2C1` was “inactive”; that for `C=C1C[C@@]23C=CC(=O)[C@@](C)(CCC(=O)Nc4c(O)ccc(C(=O)O)c4O)C2C[C@@H]1C(O)C3` (stereo not given in full) was “inactive”; that for `OCc1ccc2ocnc2c1` was “inactive”. With `COc1ccc(/C=C2\COc3cc(O)ccc3C2=O)cc1`, the Potency entry is “inactive”. For `CC1C(=O)C23CCC1C[C@@]21O[C@H]2C(C)(C)C=CC(=O)[C@@]23COC1=O` (stereo not given in full) the value was “inactive”; for `C/C(=C\[C@H](C)C(=O)CCCC1CC(=O)NC(=O)C1)C(O)[C@@H](C)[C@H](O)C/C=C/CC/C=C/C(=O)O` (stereo not given in full), “inactive”.
